The text below walks through data of PubChem BioAssay (NCATS).

A short description of assay [1]: qHTS for identification of novel therapeutic agents for treatment of microphthalmiaassociated transcription factor (MiT) renal cell carcinoma (RCC) (AID 1963991). To be noted: CellTiter-Glo, 48 h, stronger effect = lower value. The essentials:
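Three TFE3-fusion RCC cell lines (UOK109, UOK124, UOK145), 500 cells/well, were exposed to the 1912-compound MIPE 4.0 library for 48 hours at 37 C. Viability was read by CellTiter-Glo luminescence, normalised to DMSO (100%) and empty wells (0%), with 11-concentration curve fits.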
In general terms: qHTS replaces the single test concentration by a dilution series.

Assay [2] is described as follows: qHTS profiling for inhibitors of Plasmodium falciparum proliferation (AID 504749). Further: nearly all actives have a fitted effect of over 60% in size. Further: potency means the concentration at half of the fitted maximal effect.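 On activity, negative = inhibition: 0% = DMSO vehicle and full inhibition = artemisinin control.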 The conditions noted are these: P. falciparum in erythrocytes, SYBR Green DNA, 72 h. The essentials: (§1)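 Parasite proliferation within erythrocytes, 72 h exposure. Endpoint: SYBR Green I fluorescence after overnight lysis at room temperature. Controls: 0.29 uM artemisinin, DMSO.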
In a further assay the test system is 3D7. The assay is described as above. The conditions noted are these: P. falciparum in erythrocytes, SYBR Green DNA, 72 h; series mostly up to 28.7 µM. The essentials:
as §1

The test system of another assay is 7G8. Described as above. The conditions noted are these: P. falciparum in erythrocytes, SYBR Green DNA, 72 h; series mostly up to 28.7 µM. The essentials:
as §1

A further assay concerns AA1029. The description is as above. To be noted: P. falciparum in erythrocytes, SYBR Green DNA, 72 h; series mostly up to 28.7 µM. The essentials:
as §1

A further assay concerns AS120. The assay is described as above. The conditions noted are these: P. falciparum in erythrocytes, SYBR Green DNA, 72 h; series mostly up to 28.7 µM. The essentials: as §1
A further assay deals with ATS189. The description is as above. The conditions noted are these: P. falciparum in erythrocytes, SYBR Green DNA, 72 h; series mostly up to 28.7 µM. The essentials:
as §1

For a further assay, the system named is C2A. Described as above. The conditions noted are these: P. falciparum in erythrocytes, SYBR Green DNA, 72 h; series mostly up to 28.7 µM. The essentials:
as §1

A further assay deals with CP185. Described as above. The conditions noted are these: P. falciparum in erythrocytes, SYBR Green DNA, 72 h; series mostly up to 28.7 µM. The essentials:
as §1

A further assay deals with CP191. The description is as above. To be noted: P. falciparum in erythrocytes, SYBR Green DNA, 72 h; series mostly up to 28.7 µM. The essentials:
as §1

For another assay, the system named is CP192. The description is as above. The conditions noted are these: P. falciparum in erythrocytes, SYBR Green DNA, 72 h; series mostly up to 28.7 µM. The essentials: as §1
For a further assay, the system named is CP194. The assay is described as above. The conditions noted are these: P. falciparum in erythrocytes, SYBR Green DNA, 72 h; series mostly up to 28.7 µM. The essentials: as §1
The test system of the next assay is CP201. The assay is described as above. The conditions noted are these: P. falciparum in erythrocytes, SYBR Green DNA, 72 h; series mostly up to 28.7 µM. The essentials: as §1
Another assay relates to CP211. The description is as above. To be noted: P. falciparum in erythrocytes, SYBR Green DNA, 72 h; series mostly up to 28.7 µM. The essentials: as §1
A further assay has as its system CP217. The assay is described as above. The conditions noted are these: P. falciparum in erythrocytes, SYBR Green DNA, 72 h; series mostly up to 28.7 µM. The essentials:
as §1

The next assay deals with CP237. The description is as above. The conditions noted are these: P. falciparum in erythrocytes, SYBR Green DNA, 72 h; series mostly up to 28.7 µM. The essentials:
as §1

Assay [3] is described as follows: qHTS drug screen for cell cycle checkpoint inhibitors in PARPi-resistant BRCA-mutant ovarian cancer cell lines. (AID 1963452; calls by dose curve). The conditions noted are these: PEO1/OlaR viability, CellTiter-Glo luminescence, 96 h, stronger effect = lower value. The essentials:
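PEO1, PEO4 and PEO1/OlaR ovarian cancer cells, 600 per well, exposed 96 h at 37C to a dilution series. Viability read by CellTiter-Glo luminescence, normalized to DMSO and empty wells; activity summarized as Z-AUC.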

The test system of a further assay is ATS95. Kind of assay: qHTS profiling for inhibitors of Plasmodium falciparum proliferation (AID 504749). Further: nearly all actives have a fitted effect of over 60% in size. Further: potency means the concentration at half of the fitted maximal effect.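 On activity, negative = inhibition: 0% = DMSO vehicle and full inhibition = artemisinin control.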 To be noted: P. falciparum in erythrocytes, SYBR Green DNA, 72 h; series mostly up to 28.7 µM. The essentials: as §1
The next assay concerns CP215. Described as above. To be noted: P. falciparum in erythrocytes, SYBR Green DNA, 72 h; series mostly up to 28.7 µM. The essentials: as §1
Setting [4] is: TFE3-RCC UOK109 viability, measured here: UOK109 Z-AUC.
Setting [5] is: TFE3-RCC viability, measured here: UOK124 Z-AUC.
The mark [6] stands for this setting: TFE3-RCC viability, measured here: UOK145 Z-AUC.
The mark [7] stands for this setting: at 28.7 µM (top of the series), parasite line A.
Where [8] appears, read: at 28.7 µM (top of the series), parasite line B.

Inconclusive results are not listed. Active and inactive are the calls of the source. Unless noted, the call rests on the fitted dose curve; in most records, active means well fitted inhibition curve with a large enough effect; inconclusive means small, poorly fitted or top-dose-only effect; inactive means flat fitted curve, though single readings scatter.

On to `O=c1n(CCCN2CCN(c3cccc(Cl)c3)CC2)nc2ccccn12`, for which the values for the z-score in assay [1] (setting [4]), in assay [1] (setting [5]) and in [1] (setting [6]) were -0.148, 0.322 and 1.01, respectively. The activity, negative = inhibition in [2] (at 12.8 µM (top of the series), parasite line A) was -5.98% (inactive). The Potency entry in the assay with 3D7, in the assay on 7G8, with AA1029, in the assay on AS120, with ATS189 and in the assay with C2A was “inactive” in each case. Also, the Potency entry in the assay on CP185, with CP191, in the assay on CP192, in the assay on CP194, in the assay with CP211 and with CP217 was “inactive” throughout. Also, in the assay with CP237, the Potency result is “inactive”. For the same molecule, in the assay with CP201, the molecule was classed as inactive.

On to `C[C@]12CC[C@H](O)CC1=CC[C@@H]1[C@H]2CC[C@]2(C)C(c3cccnc3)=CC[C@H]12`, for which the z-score in [1] (setting [4]) was 0.87; in assay [1] (setting [5]), 0.84; in assay [1] (setting [6]) it was 0.924.

Take `CCCc1nc2c(C)cc(-c3nc4ccccc4n3C)cc2n1Cc1ccc(-c2ccccc2C(=O)O)cc1`: the values for the Z-AUC in [3], in assay [3] (measured here: PEO1 parental Z-AUC) and in assay [3] (measured here: PEO4 Z-AUC) were 0.748 (inactive), 1.08 and 0.729, respectively. Besides, the activity, negative = inhibition in assay [2] (setting [7]) was -11.3% (inactive). Moreover, the Potency in [2] (parasite line B) is 1.78 µM (active); in the assay on 3D7, 8.91 µM (active); in the assay with 7G8 it was 0.316 µM (active); in the assay on AS120, 1.41 µM (active); with ATS189, 0.794 µM (active); in the assay on ATS95 it was 3.98 µM (active). Also, the Potency in the assay with CP237 was 4.47 µM (active). The Potency result in the assay on CP185 was “inactive”. In addition, the outcome with CP201 was inactive.

For `Oc1ccc(C2CNCCc3c2cc(O)c(O)c3Cl)cc1` (configuration not stated), the z-score was found to be 0.257 in [1] (setting [4]), 0.218 in assay [1] (setting [5]) and 0.231 in [1] (setting [6]). The Potency entry with 3D7, in the assay with AA1029, with AS120, with ATS189, in the assay on ATS95 and in the assay with C2A was “inactive” in each case. Also, the Potency entry with CP185, in the assay on CP191, in the assay on CP192, with CP194, with CP211 and with CP215 was “inactive” each time. For the same molecule, the Potency entry in the assay with CP217 and in the assay with CP237 was “inactive” each time. Moreover, the molecule was called inactive in the assay with CP201.

For `CC(C)C[C@H](NC(=O)[C@@H](O)[C@H](N)Cc1ccccc1)C(=O)O`, the Potency is 2.51 µM (active) in [2] (parasite line A); 5.62 µM (active) in [2] (parasite line B); 2.51 µM (active) with 3D7; 4.47 µM (active) with 7G8; 5.62 µM (active) with AA1029; 6.31 µM (active) in the assay on AS120. The Potency in the assay with ATS189 was 8.91 µM (active); in the assay with ATS95, 7.94 µM (active); with C2A it was 3.98 µM (active); in the assay with CP185, 11.2 µM (active); with CP191, 5.01 µM (active); in the assay on CP194, 6.75 µM (active). Also, the Potency was 6.01 µM (active) in the assay with CP211, 6.75 µM (active) in the assay on CP215, 6.31 µM (active) in the assay on CP217 and 4.47 µM (active) with CP237.

For the molecule `CCn1cc(C(=O)O)c(=O)c2cc(F)c(N3CCNC(C)C3)c(F)c21` (configuration not stated), the z-score in assay [1] (setting [4]) stood at 0.479; in assay [1] (setting [5]), 0.345; in assay [1] (setting [6]) it was 0.675.

As for `CC(C)NCC(O)COc1ccc(COCCOC(C)C)cc1` (configuration not stated), the figures for the activity, negative = inhibition in assay [2] (setting [7]) and in assay [2] (setting [8]) were 1.04% (inactive) and 5.04% (inactive), respectively. In addition, the Potency entry in the assay on 3D7, in the assay on 7G8, in the assay with AA1029, in the assay on AS120, in the assay on ATS189 and with ATS95 was “inactive” in each case. Besides, the Potency result in the assay with C2A, in the assay on CP185, in the assay with CP191, in the assay on CP192, with CP194 and in the assay on CP211 was “inactive” throughout. Moreover, the Potency result with CP215, in the assay on CP217 and in the assay on CP237 was “inactive” in each case. The molecule was classed as inactive in the assay on CP201.

Regarding `CCOc1cc(C=C2C(=O)N(c3ccccc3)N=C2C)cc(Cl)c1OCC(=O)OC`, the figures for the z-score in [1] (setting [4]), in assay [1] (setting [5]) and in [1] (setting [6]) were 0.66, 0.208 and 0.267, respectively.

As to `Clc1cccc(Cl)c1NC1=NCCN1`, the z-score was 0.351 in [1] (setting [4]), 0.654 in [1] (setting [5]) and -0.377 in [1] (setting [6]). Moreover, the activity, negative = inhibition was -1.81% (inactive) in [2] (setting [7]) and 0.0653% (inactive) in assay [2] (setting [8]). Moreover, the Potency result in the assay on 3D7, in the assay on AA1029, in the assay on AS120, in the assay with ATS189, in the assay on ATS95 and in the assay on C2A was “inactive” each time. The Potency result with CP185, with CP191, in the assay on CP192, with CP194, in the assay on CP211 and with CP215 was “inactive” each time. The Potency entry with CP217 and with CP237 was “inactive” each time. In the assay with CP201, the molecule was called inactive.
